The list is not random: actives were taken first. Their share in the collection is about 7.7%.
TbPYK inhibitor – blocks Trypanosoma brucei pyruvate kinase. Q57TT1. TbPYK enzyme, Kinase-Glo Plus ATP luminescence, 45 min. Potency, µM (top dose mostly 76.8 µM), without a hit: at the top dose activity, negative = inhibition, usual class: inhibitors. 410,000 tested, 0.12% active. AID 624173; note: potency is the fitted concentration of half-maximal effect; nearly all actives have a fitted effect of over 50% in size
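Luminescent Kinase-Glo Plus end-point after 45 min room-temperature reaction of T. brucei pyruvate kinase started with 130 uM ADP (final). Buffer TEA 50 mM pH 7.2 with KCl, MgCl2, BSA, Tween-20; titration-based qHTS with fitted concentration-effect curves.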
Sm TGR block – blocks Schistosoma mansoni thioredoxin glutathione reductase; purified TGR, DTNB reduction, TNB absorbance 405 nm; Potency, µM (titrated, usually from 114 µM), inactives show at the highest dose activity change, negative = inhibition, hits mostly inhibitors; 360,000 tested, 3% active; AID 485364; note: potency is the fitted concentration of half-maximal effect; nearly all actives have a fitted effect of over 60% in size
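Kinetic colorimetric format: TGR-catalysed, NADPH-driven DTNB reduction monitored via TNB absorbance. Enzyme dispensed at 20 nM; compound exposure 15 min at room temperature before reaction start.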
RE007 growth inh – less growth of the S. pombe RE007 Vpr strain; AID 651644; S. pombe RE007 Vpr strain, BacTiter-Glo ATP luminescence, 24 h; Potency, µM (highest dose often 92.2 µM), inactives show at the top dose activity change, negative = less growth, most hits filed as inhibitors; 360,000 tested, 0.21% active; active = well fitted falling curve with a large enough effect; inconclusive = small, poorly fitted or top-dose-only effect; inactive = no such curve, though single readings can be large or run the other way; note: potency is the fitted concentration of half-maximal effect; nearly all actives have a fitted effect of over 50% in size
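Fission yeast strain RE007, carrying one chromosomally integrated HIV-1 vpr copy, was seeded at OD 0.01 in PMG+AL medium with 23 nL pinned compound. After 24 h at 30 °C and 99% humidity, viability was read by BacTiter-Glo luminescence.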
Giardia FBPA inh-1 – Giardia lamblia aldolase inhibition; A8B2U2; purified Giardia FBPA; Potency, µM (titrated, usually from 59.6 µM), for inactives: at the top dose activity, negative = inhibition, most hits filed as inhibitors; 290,000 tested, 0.71% active; AID 2451; note: potency is the fitted concentration of half-maximal effect; nearly all actives have a fitted effect of over 55% in size
Target sequence (A8B2U2 whole entry, looked up): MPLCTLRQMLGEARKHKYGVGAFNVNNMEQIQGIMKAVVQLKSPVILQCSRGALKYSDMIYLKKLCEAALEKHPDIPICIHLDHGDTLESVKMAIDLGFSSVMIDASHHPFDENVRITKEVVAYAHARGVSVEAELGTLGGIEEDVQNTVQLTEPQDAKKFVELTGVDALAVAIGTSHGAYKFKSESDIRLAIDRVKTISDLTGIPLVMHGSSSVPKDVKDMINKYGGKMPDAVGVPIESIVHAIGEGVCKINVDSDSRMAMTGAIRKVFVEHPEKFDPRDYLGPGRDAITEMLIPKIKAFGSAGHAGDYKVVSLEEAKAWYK
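40 nM FBPA preincubated 10 min at RT with compound (up to 57.5 uM final), then substrate plus GAPDH/TPI/NAD/arsenate coupling and diaphorase/resazurin added. Fluorescence read after 20 min at RT, 525/598 nm.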
HCMV inh – inhibitors of human cytomegalovirus; activity change, negative = inhibition, % at 57.5 µM; HFF cells, HCMV-luciferase reporter, 72 h; active compounds read low; 410,000 tested, 4.5% active; AID 1259415; in the data active = activity change below about -60%; inconclusive = no clear call, values can overlap the other calls; inactive = above about -39%
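Steps: HFFs plated, 16 h 37C; compounds added; HCMV-luciferase added to MOI 1 PFU/cell; 72 h 37C; OneGlo reagent, 5 min room temperature; luminescence read, normalized to controls.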
FMDV inh – foot and mouth disease virus antiviral activity. FMDV antiviral cell-based qHTS. Potency, µM (titrated, usually from 57.9 µM), for the others: at the highest dose activity change, negative = inhibition, usual class: inhibitors. 410,000 tested, 1.2% active. AID 1159524; calls by dose curve; tested in HEK293T cells; note: read-out not given here; potency is the fitted concentration of half-maximal effect; nearly all actives have a fitted effect of over 45% in size
Giardia growth – Giardia lamblia growth inhibition | shares compounds with Giardia FBPA inh-1 | Giardia lamblia trophozoite growth inhibition | Potency, µM (series often up to 57.5 µM), for the others: at the top dose activity change, negative = inhibition, usual class: inhibitors | 1,500 tested, 5% active | AID 2785;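 note: potency is the fitted concentration of half-maximal effect; trophozoites exposed to compound for 48 h at 37 °C; nearly all actives have a fitted effect of over 70% in size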
Mammalian tox – mammalian cytotoxicity of Giardia aldolase inhibitor hits; Potency, µM (titrated, usually from 57.5 µM), for the others: top-dose viability change, negative = toxicity, most hits filed as inhibitors; mammalian cell viability counter-screen, qHTS; shares compounds with Giardia FBPA inh-1; AID 2786; 1,500 tested, 4% active;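 note: Chinese hamster ovary cells used as mammalian cytotoxicity surrogate; viability measured as cellular ATP by luminescence; potency is the fitted concentration of half-maximal effect; compound exposure lasted 48 h before reading; nearly all actives have a fitted effect of over 60% in size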
Giardia FBPA inh-2 – confirmation of Giardia fructose-bisphosphate aldolase inhibitors. shares compounds with Giardia FBPA inh-1. purified Giardia aldolase enzyme activity, qHTS. Potency, µM (series often up to 57.5 µM), without a hit: at the top dose activity change, negative = inhibition, most hits filed as inhibitors. 1,500 tested, 5% active; note: potency is the fitted concentration of half-maximal effect; nearly all actives have a fitted effect of over 45% in size
Rabbit FBPA inh – rabbit FBP aldolase inhibition by Giardia aldolase hits; shares compounds with Giardia FBPA inh-1; Rabbit muscle FBPA enzyme inhibition, selectivity counter-screen; Potency, µM (doses to about 57.5 µM), for inactives: at the top dose activity, negative = inhibition, most hits filed as inhibitors; 1,500 tested, 4% active; AID 2794; note: potency is the fitted concentration of half-maximal effect; nearly all actives have a fitted effect of over 60% in size
Target sequence (P00883 whole entry, looked up): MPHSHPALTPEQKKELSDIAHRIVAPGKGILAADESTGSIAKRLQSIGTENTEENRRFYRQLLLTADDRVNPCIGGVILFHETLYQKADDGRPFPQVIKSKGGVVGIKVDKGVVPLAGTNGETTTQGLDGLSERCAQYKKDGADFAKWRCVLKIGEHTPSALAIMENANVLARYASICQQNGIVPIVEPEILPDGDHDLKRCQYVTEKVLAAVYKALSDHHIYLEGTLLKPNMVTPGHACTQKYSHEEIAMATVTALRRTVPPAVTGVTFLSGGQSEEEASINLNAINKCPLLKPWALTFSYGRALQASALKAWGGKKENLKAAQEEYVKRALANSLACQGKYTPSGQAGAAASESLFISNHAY
GAPDH coupling – counter-screen for Giardia aldolase inhibitors: GAPDH coupling enzyme; Potency, µM (series often up to 57.5 µM), for the others: at the top dose activity change, negative = inhibition, most hits filed as inhibitors; 1,500 tested, 6% active; shares compounds with Giardia FBPA inh-1; GAPDH coupling enzyme counterscreen, biochemical, qHTS; note: potency is the fitted concentration of half-maximal effect; nearly all actives have a fitted effect of over 55% in size
An asterisk follows results filed as active; ? = inconclusive; . = no result given; [ ] = remark or other dose. Unless noted, calls come from the whole dose curve; as a rule, active = well fitted curve in the direction sought with a large enough effect; inconclusive = small, poorly fitted or top-dose-only effect, or another doubt; inactive = no such curve, though single readings can be large; an effect the other way counts as inactive or inconclusive. % is set by controls: 0 for no effect and ±100 for the full control effect.

SMILES	TbPYK inhibitor	Sm TGR block	RE007 growth inh	Giardia FBPA inh-1	HCMV inh	FMDV inh	Giardia growth	Mammalian tox	Giardia FBPA inh-2	Rabbit FBPA inh	GAPDH coupling
COc1ccc(OCC(=O)OCc2cc(=O)n3nc(C4CCCCC4)sc3n2)cc1	-2%	-1%	.	.	-4	13%	.	.	.	.	.
O=C(NCc1ccc(F)cc1)c1cc(-c2ccc(Cl)cc2)n[nH]1	-4%	-8%	.	.	-7	16%	.	.	.	.	.
C=CCC1(C(C)CCC)C(=O)NC(=O)NC1=O (stereo not given)	0%[157 µM]	.	.	.	.	.	.	.	.	.	.
Cc1ccc(NC(=O)CN(C)C(=O)COc2cccc3cccnc23)cc1	-3%	-23%	8%	11µM*	1	-28%	-37%	6%	13µM*	?	?
Cc1nc(NC(=S)NC(=O)c2ccco2)sc1C(=O)N(C)C	0%	-2%	-11%	10µM*	12	19%	-5%[38.3 µM]	-14%	-2%	7%	5%
CN(CCOc1ccccc1)CC(=O)Nc1ccc(S(=O)(=O)N2CCCC2)cc1	22%	-8%	-13%	16µM*	-14	-22%	?	1%	8%	12%	2%
Cc1ccc(N2CCN(C(=O)C3CCCN(c4ncnc5c4nc4n5CCCCC4)C3)CC2)c(C)c1 (stereo not given)	3%	4%	17%	.	21	?	.	.	.	.	.
COc1cccc(CN2CCN(Cc3cc(OC)c(OC)cc3OC)CC2)c1	2%	0%	-5%	14µM*	6	-7%	-25%	4%	-5%	5%	5%
C/C(=N\NC(N)=S)c1ccccc1	-3%	6%	-4%	16µM*	-29	-19%	27%	7%	6%	5%	7%
COc1cc(-c2nc(S(=O)(=O)c3ccc(C)cc3)c(N3CCOCC3)o2)cc(OC)c1OC	5%	?	39%	35µM*	116	10%	?	-22%	3%	10%	6%
COc1ccc(-c2[nH]c(-c3ccc(OC)c(OC)c3)nc2SCC(=O)Nc2ccccc2)cc1	-7%	-1%	.	.	0	-13%	.	.	.	.	.
Cc1[nH]n(-c2ccccc2)c(=O)c1/C=N/Nc1nncc(-c2ccccc2)n1	1%	-15%	-24%	7.9µM*	-99*	.	?	20µM*	-16%	-3%	-8%
O=[N+]([O-])c1ccccc1S(=O)(=O)N1CCN(Cc2ccsc2)CC1	-9%	-5%	-19%	20µM*	6	-19%	-17%	0%	-4%	-1%	3%
CC(C)(C)c1cc(C(=S)N2CCN(CCO)CC2)cc(C(C)(C)C)c1O	?	0%	18%	10µM*	-9	2%	-4%[10.4 µM]	-4%	-12%	?	?
CC1(C(=O)NS(=O)(=O)C2CC2)CCCN(C(=O)c2ccccc2)C1 (stereo not given)	-2%	.	12%	.	20	-12%	.	.	.	.	.
CCOc1ccccc1C(=O)Nc1ccc2nc(N(CC)CC)cc(C)c2c1	3%	3%	.	.	-24	-28%	.	.	.	.	.
CN1CC(=O)N/C1=N\C(=O)Nc1cccc(Cl)c1	.	.	.	.	15	.	.	.	.	.	.
COc1ccc(CNCc2cc3c(cc2[N+](=O)[O-])OCO3)cc1	2%	-28%	1%	13µM*	87	12%	?	-4%	-14%	-7%	1%
C/C=C\C(=O)Nc1cccc(C2=NOC3(C2)C[C@@H](C(N)=O)N(C(=O)C2(C)CC2)C3)c1 (stereo not given in full)	1%	-1%	-1%	2%	16	-17%	.	.	.	.	.
CCN(CC)c1cc(Cl)c2nonc2c1N	4%	-2%	-25%	?	47	-16%	.	.	.	.	.
COc1ccc(NC(=O)CCc2nnc3n(C)c(=O)c4sccc4n23)cc1	-3%	-4%	.	.	-6	-18%	.	.	.	.	.
COc1ccc(N2C(=O)CC(N(CCc3ccccc3)C(=O)/C=C/C(=O)O)C2=O)cc1 (stereo not given)	-2%	?	-13%	7%	27	1%	.	.	.	.	.
CCC(C)[C@H](NC(=O)[C@@H]1Cc2ccccc2CN1)C(=O)NCc1ccc(OC)cc1 (stereo not given in full)	7%	8%	-19%	14µM*	19	-16%	-30%	14%	8%	2%	11%
COc1cc(C2C(=O)N(C3CCCCC3)CC(=O)N2CCC2=CCCCC2)ccc1OC(C)C (stereo not given)	?	-10%	.	.	-13	-27%	.	.	.	.	.
C=C1CCC[C@]2(C)C[C@H]3OC(=O)C(CNCCN(CC)CC)[C@H]3CC12 (stereo not given in full)	0%	0%	-14%	16µM*	-21	-14%	?	12%	1%	12%	8%
SMILES	TbPYK inhibitor	Sm TGR block	RE007 growth inh	Giardia FBPA inh-1	HCMV inh	FMDV inh	Giardia growth	Mammalian tox	Giardia FBPA inh-2	Rabbit FBPA inh	GAPDH coupling
CCOC(=O)c1c(NC(=O)COC(=O)Cc2ccccc2[N+](=O)[O-])sc(C(=O)N(C)C)c1C	-2%	-1%	24%	.	-3	-12%	.	.	.	.	.
COCc1cc(=O)[nH]c(Nc2nc3ccccc3o2)n1	1%	4%	-9%	10µM*	16	-13%	-11%[38.3 µM]	?	18%	-3%	?
COc1ccc(Cl)cc1NC(=S)Nc1cccc(C)c1	2%	-1%	0%	1%	?	11%	.	.	.	.	.
CC[C@H](C)C(=O)O[C@H]1CCC=C2C=C[C@H](C)[C@H](CC[C@@H]3C[C@@H](O)CC(=O)O3)[C@H]21	-3%	4%	9%	0%	?	-28%	.	.	.	.	.
Nc1nnnn1CC(=O)N/N=C/c1ccccn1	3%	17%	-1%	18µM*	-18	13%	-15%	0%	2%	2%	-1%
CCN(CC(=O)NCc1ccccc1Cl)CC(=O)Nc1c(F)cccc1F	5%	-8%	2%	18µM*	-1	-2%	44%	0%	8%	4%	11%
Cc1cc(Cl)c2ccccc2n1	2%	-1%	6%	2%	-7	-7%	.	.	.	.	.

Screening data: PubChem BioAssay, National Center for Advancing Translational Sciences (NCATS)
